# Records with an inconclusive call do not appear. Entries that show only a call come without a potency. Active and inactive are the calls of the source. Calls follow the shape of the dose curve; as a rule, active = well fitted curve in the direction sought with a large enough effect; inconclusive = small, poorly fitted or top-dose-only effect, or another doubt; inactive = no such curve, though single readings can be large; an effect the other way counts as inactive or inconclusive.
# Assays:
# [1] = molecular target: Rap guanine nucleotide exchange factor 3 (Homo sapiens) (UniProt O95398); assay: Confirmatory qHTS for antagonist of cAMP-regulated guanine nucleotide exchange factor 3 (EPAC1) (AID 1645880); also: nearly all actives have a fitted effect of over 55% in size; also: potency is read from the fitted curve at half-maximal effect
# In short: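 Released BODIPY-GDP fluoresces less than Rap1-bound BODIPY-GDP; the signal is followed at 480/540 nm at 5-min intervals over 30 min, after 5 min at room temperature. Reactions contain 100 nM EPAC1, 250 nM RAP1B-BODIPY-GDP and 50 uM GDP; results are normalized to ATA and DMSO.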
# [2] = molecular target: Rap guanine nucleotide exchange factor 3 (Homo sapiens) (UniProt O95398); assay: Confirmatory qHTS for agonist of cAMP-regulated guanine nucleotide exchange factor 3 (EPAC1) (AID 1645881); also: nearly all actives have a fitted effect of over 75% in size; also: potency is read from the fitted curve at half-maximal effect
# [3] = molecular target: Rap guanine nucleotide exchange factor 4 (Homo sapiens) (UniProt Q8WZA2); assay: Confirmatory qHTS for agonist of cAMP-regulated guanine nucleotide exchange factor 4 (EPAC2) (AID 1645884);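 also: nucleotide exchange releases bodipy-GDP from Rap1 and this lowers its fluorescence; nearly all actives have a fitted effect of over 65% in size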; also: potency is read from the fitted curve at half-maximal effect
# [4] = molecular target: Rap guanine nucleotide exchange factor 4 (Homo sapiens) (UniProt Q8WZA2); assay: Confirmatory qHTS for antagonist of cAMP-regulated guanine nucleotide exchange factor 4 (EPAC2) (AID 1645885); also: nearly all actives have a fitted effect of over 25% in size
# [5] = molecular target: Rap guanine nucleotide exchange factor 3 (Homo sapiens) (UniProt O95398); assay: Counterscreen qHTS for agonist of cAMP-regulated guanine nucleotide exchange factor 3 (EPAC1) (AID 1645889); also: nearly all actives have a fitted effect of over 40% in size; also: potency is read from the fitted curve at half-maximal effect
# In short: (§1)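 Measured: fluorescence of BODIPY-GDP bound to Rap1B, which falls as exchange proceeds. Conditions include 50 uM competing GDP, 5 and 30 min reads, and a later cAMP challenge for antagonist detection.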
# [6] = molecular target: Rap guanine nucleotide exchange factor 3 (Homo sapiens) (UniProt O95398); assay: Counterscreen qHTS for antagonist of cAMP-regulated guanine nucleotide exchange factor 3 (EPAC1) (AID 1645888)
# In short: as §1
# Rap guanine nucleotide exchange factor 4 (Homo sapiens), sequence (Q8WZA2 whole entry, looked up): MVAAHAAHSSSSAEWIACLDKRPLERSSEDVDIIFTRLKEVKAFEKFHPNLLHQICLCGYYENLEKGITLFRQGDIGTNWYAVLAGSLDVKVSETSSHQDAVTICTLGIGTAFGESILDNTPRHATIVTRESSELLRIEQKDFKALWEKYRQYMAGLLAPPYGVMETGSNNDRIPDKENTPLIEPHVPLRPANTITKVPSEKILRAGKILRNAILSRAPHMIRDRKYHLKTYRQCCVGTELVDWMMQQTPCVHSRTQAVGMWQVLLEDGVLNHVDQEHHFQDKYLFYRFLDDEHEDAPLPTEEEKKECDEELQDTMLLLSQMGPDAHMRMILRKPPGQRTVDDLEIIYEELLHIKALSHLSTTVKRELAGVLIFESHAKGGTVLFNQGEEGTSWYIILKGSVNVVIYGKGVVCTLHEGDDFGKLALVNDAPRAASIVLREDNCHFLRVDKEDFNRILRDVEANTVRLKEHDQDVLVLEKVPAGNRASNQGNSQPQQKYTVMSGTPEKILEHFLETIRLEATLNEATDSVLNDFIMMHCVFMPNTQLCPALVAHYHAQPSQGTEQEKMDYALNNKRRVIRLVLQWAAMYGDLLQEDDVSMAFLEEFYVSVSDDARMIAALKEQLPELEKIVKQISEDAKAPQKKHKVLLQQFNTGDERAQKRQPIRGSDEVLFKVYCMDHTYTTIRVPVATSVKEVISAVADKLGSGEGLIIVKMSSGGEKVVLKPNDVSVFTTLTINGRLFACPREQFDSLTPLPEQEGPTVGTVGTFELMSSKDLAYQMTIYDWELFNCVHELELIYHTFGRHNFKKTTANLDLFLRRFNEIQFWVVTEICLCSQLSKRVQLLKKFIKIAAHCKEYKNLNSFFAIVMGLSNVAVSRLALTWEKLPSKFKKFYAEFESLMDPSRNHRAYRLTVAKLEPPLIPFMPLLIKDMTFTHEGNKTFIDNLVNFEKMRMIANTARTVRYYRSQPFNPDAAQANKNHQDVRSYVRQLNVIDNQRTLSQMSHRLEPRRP
# Rap guanine nucleotide exchange factor 3 (Homo sapiens), sequence (O95398 whole entry, looked up): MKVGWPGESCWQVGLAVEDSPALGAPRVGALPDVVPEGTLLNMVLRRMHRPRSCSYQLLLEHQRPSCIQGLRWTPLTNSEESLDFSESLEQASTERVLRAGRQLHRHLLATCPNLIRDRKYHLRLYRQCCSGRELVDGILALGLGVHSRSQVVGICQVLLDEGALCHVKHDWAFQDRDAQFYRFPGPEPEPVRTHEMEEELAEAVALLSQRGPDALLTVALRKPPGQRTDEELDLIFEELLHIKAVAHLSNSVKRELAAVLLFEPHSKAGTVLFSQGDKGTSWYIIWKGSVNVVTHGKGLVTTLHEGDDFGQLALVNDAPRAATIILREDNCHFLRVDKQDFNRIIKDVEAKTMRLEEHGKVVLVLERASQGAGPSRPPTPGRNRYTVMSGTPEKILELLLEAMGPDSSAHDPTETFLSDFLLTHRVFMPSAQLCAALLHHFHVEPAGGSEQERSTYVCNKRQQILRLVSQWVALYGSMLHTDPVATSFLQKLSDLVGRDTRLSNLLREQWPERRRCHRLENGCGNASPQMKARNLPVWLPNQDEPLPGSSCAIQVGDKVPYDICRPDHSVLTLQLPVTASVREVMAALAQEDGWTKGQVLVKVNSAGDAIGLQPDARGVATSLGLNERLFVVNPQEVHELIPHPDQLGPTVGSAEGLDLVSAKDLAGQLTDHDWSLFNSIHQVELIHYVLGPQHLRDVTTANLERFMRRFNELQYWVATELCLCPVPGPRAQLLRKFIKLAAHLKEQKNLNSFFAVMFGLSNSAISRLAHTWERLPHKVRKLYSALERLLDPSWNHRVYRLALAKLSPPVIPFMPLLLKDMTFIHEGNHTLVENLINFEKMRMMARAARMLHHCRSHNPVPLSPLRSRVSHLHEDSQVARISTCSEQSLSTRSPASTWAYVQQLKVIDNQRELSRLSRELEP
Compound,Potency [1],Potency [2],Potency [3],Potency [4],Potency [5],outcome [6]
CCOC(=O)C1CCCN(c2ccc([N+](=O)[O-])c3nonc23)C1 (stereo not drawn),inactive,112 µM (active),100 µM (active),inactive,39.8 µM (active),–
COc1cccc(N2C(=O)NC(=O)/C(=C\c3cn(C)c4ccccc34)C2=O)c1,inactive,–,100 µM (active),inactive,–,inactive
O=[N+]([O-])c1ccc(N2CCOCC2)c2c1no[n+]2[O-],47.8 µM (active),inactive,inactive,–,inactive,–
